About 5,400 (1.8%) of roughly 300,000 compounds were called active. A call without a number means that no potency is given here. About 28% were inconclusive and are not listed. The call rests on the fitted dose curve; tested in HEK293 cells. For the sample, actives were picked, then their nearest neighbours and some compounds at random.
Experiment: qHTS for inhibitors of binding or entry into cells for Marburg Virus
Conditions: Marburg virus pseudotyped entry inhibition, cell reporter; series mostly up to 37.8 µM
Potency means the concentration at half of the fitted maximal effect.

Structure (SMILES) | Potency
Cc1nn(-c2ccc(F)cc2)c(Cl)c1/C=C(/CCC(=O)O)c1nc2ccccc2s1 | inactive
Cc1ccc(NC(=O)NC(C)c2c(-n3cccc3)sc(C)c2C)c(C)c1 (centres undefined) | 11.2 µM (active)
CCOc1ccc(NC(=O)CN(C)C(=O)Cc2sc(C)nc2-c2ccc(F)cc2)cc1OCC | inactive
O=C(CCc1nnc2ccc(NCc3ccccc3Cl)nn12)NCC1CCN(C2CCCC2)C1 (centres undefined) | inactive
Cc1ccc(-c2csc(NC(=O)C3=COCCO3)n2)cc1C | inactive
CCOc1ccc(C(C)=O)cc1COC(=O)CNC(=O)c1cccs1 | inactive
Cc1nc2ccc(C(=O)N/N=C/c3ccc(O)cc3)cc2[nH]1 | inactive
CCC(=O)N(Cc1cc2cc(OC)ccc2[nH]c1=O)c1ccccc1C | inactive
COc1ccc(CCNC(=S)N2CCN(S(=O)(=O)c3ccc(Cl)cc3)CC2)cc1 | inactive
CCc1ccc(CNC(=O)c2cc3c(=O)n(CC)c4ccccc4c3s2)cc1 | inactive
O=C(Cc1ccc(NC(=O)C2CCCN(C(=O)CCc3ccccc3)C2)cc1)Nc1ccc(C(=O)N2CCOCC2)cc1 (centres undefined) | inactive
O=C(CN1CCN(c2ccccn2)CC1)Nc1ccc(Br)cc1 | inactive
Clc1ccc(CN2CCCCCC2)cc1Cl | inactive
COC(=O)c1ccc(CSc2nc3ccccc3c(=O)n2-c2cccc(OC)c2)o1 | inactive
C(=N/Nc1cc(N2CCOCC2)nc(N2CCOCC2)n1)/c1ccccc1 | 2.51 µM (active)
O=C(CCn1nnnc1CN1CCOCC1)N1CCC(c2ccccc2Cl)C1 (centres undefined) | inactive
Cc1ccc2nc(C)c3c(c2c1)N(c1ccccc1)CC3 | 5.62 µM (active)
COC(=O)Cc1ccc(NC(=S)NCc2ccccc2)cc1 | inactive
Cc1ccc(S(=O)(=O)C(C#N)c2nc3ccccc3nc2N2CCCC2)cc1C (centres undefined) | inactive
COc1ccc(C(O)(C2CCCCC2)C(CN2CCCC2)c2ccccc2)cc1 (centres undefined) | 8.91 µM (active)
COc1cc([C@H]2[C@@H]3C(=O)N(c4ccc(F)cc4)C(=O)[C@H]3ON2c2ccccc2)ccc1O | inactive
COc1ccc(OC)c(Cc2nnc(CCC(=O)NC3CCCC3)o2)c1 | inactive

Structure (SMILES) | Potency
COc1ccc(Cl)cc1NC(=O)c1cccc(N2C(=O)C3CC=CCC3C2=O)c1 (centres undefined) | inactive
COc1ccc(/C=C/C(=O)OCC(=O)NC2CCCCCC2)cc1OC | inactive
CC(C)CO/N=C1\C[C@@H](O)[C@@H](O)[C@@H]2[C@@H]3C(=O)N(C[C@@H]4CCCO4)C(=O)[C@@H]3CC[C@@H]12 | inactive
O=C(/C=C/c1ccc(F)cc1)NCCNC(=O)/C=C/c1ccc(F)cc1 | inactive
NC(N)=N/N=C/c1ccc(OCc2ccc(Cl)cc2Cl)cc1 | 10.3 µM (active)
OC(COCCC12CC3CC(CC(C3)C1)C2)CN1CCCCC1 (centres undefined) | 2.91 µM (active)
CC1=NNC(=O)C1CCC(=O)N/N=C(\C)c1ccc(Cl)cc1 (centres undefined) | inactive
O=C(NNS(=O)(=O)c1ccc(F)cc1)c1ccc([N+](=O)[O-])cc1Cl | inactive
CC/C(=C\c1ccc(Cl)cc1)c1ccncc1 | inactive
CC(=O)C1=C(C)NC(=O)NC1c1ccc2c(c1)OCO2 (centres undefined) | inactive
CCOc1ccc(NC(=O)CN(C)C(=O)c2cccc(S(=O)(=O)N3CCCC3)c2)cc1OCC | inactive
O=C(CNC(=O)C1COc2ccccc2O1)N/N=C/c1cc(Br)c(O)c(Br)c1 (centres undefined) | inactive
O=C(c1ccccc1Oc1ccccc1)N1CCN(c2ccc(F)cc2)CC1 | inactive
CC(NCC(=O)Nc1ccccc1C(=O)NC1CC1)c1ccccc1Cl (centres undefined) | inactive
Cn1c(COc2ccccc2C(C)(C)C)nc2ccccc21 | inactive
CC(=O)NCCC(=O)Nc1nc(-c2ccc3c(c2)OCCO3)cs1 | inactive
C1CCC2=C(C1)CN1CCCC1=N2 | inactive
COc1ccc(CC(=O)Nc2nc(-c3ccc(F)c(F)c3)cs2)cc1OC | 10 µM (active)
COc1ccc(NS(=O)(=O)c2ccc(N3CCOCC3)c(NC(=O)c3ccccc3Br)c2)cc1 | 2.51 µM (active)
CCN(CC(=O)Nc1ccc(OC)cc1)C(=O)c1ccc(Cl)c(S(=O)(=O)N2CCCC2)c1 | inactive
CN1CCC[C@@H]1CCO[C@](C)(c1ccccc1)c1ccc(Cl)cc1 | 9.2 µM (active)
CC(C)CCNc1nc(N2CCCC2)c2c(c1C#N)CCN(C)C2 | 7.3 µM (active)

Structure (SMILES) | Potency
CC(C)(C)C(=O)Nc1cccc(-c2ccc[nH]2)n1 | inactive
Cc1ccc2c(c1)N(C(=O)CCC(=O)NCc1ccccc1F)CC(C)O2 (centres undefined) | inactive
CCCCCCC(O)(CCN1CCCCC1)c1ccccc1 (centres undefined) | 12.6 µM (active)
CC(C)C1CCCCC1NC(=O)CN1C(=O)C2=C(CCCC2)C1=O (centres undefined) | inactive
CCOc1ccc(C(=O)Nc2c3c(nn2-c2ccccc2)CS(=O)(=O)C3)cc1 | inactive
COCCOC(=O)C1=C(C)NC(=O)NC1c1cc2c(cc1Br)OCO2 (centres undefined) | inactive
Cc1cccnc1CCNC(=O)C1CCC(=O)N(Cc2cccc(F)c2)C1 (centres undefined) | inactive
COc1cccc(/C=N/Nc2cc(C)nc(-c3ccccc3O)n2)c1O | 5.62 µM (active)
CN1c2ccc(C=O)c3c(C=O)ccc(c23)N(C)C1(C)C | 10 µM (active)
CS(=O)(=O)c1ccc(Cl)c(NC(=O)COC(=O)c2cccc(S(=O)(=O)N3CCCC3)c2)c1 | inactive
COc1cccc(-c2nnc(NC(=O)c3ccc(S(=O)(=O)N(CC(C)C)CC(C)C)cc3)o2)c1 | 1.26 µM (active)
Cc1cnc(NC(=O)CSc2nnc(-c3ccc(Cl)cc3Cl)n2N)s1 | inactive
COc1ccc(OCC(=O)NNC(=O)C2CCC2)cc1 | inactive
O=[N+]([O-])c1ccc(S(=O)(=O)Nc2cccc(-c3ccc(N4CCCC4)nn3)c2)cc1 | inactive
O=C(CC(=O)Nc1ccc(Cl)c(Cl)c1)N/N=C/c1ccc(O)cc1 | inactive
Cc1cccc(NC(=O)C2CCN(S(=O)(=O)c3c(C)noc3/C=C/c3ccco3)CC2)c1 | inactive
O=C1NC(c2ccccc2)Cc2ccncc21 (centres undefined) | inactive
CC1CCN(C(=O)COC(=O)CCC(=O)c2cccs2)CC1 | inactive
COc1ccc(CCNC(=O)CCCn2c(=O)c3ccccc3n(Cc3ccc(F)cc3Cl)c2=O)cc1OC | inactive
O=C1CCCCC(=O)c2ccccc2N1 | inactive

Source: PubChem BioAssay AID540276 (National Center for Advancing Translational Sciences (NCATS), 2011)
